According to PubChem BioAssay (EPA / NIEHS):
Results filed as inconclusive are left out. Calls of active or inactive are those of the source. The calls were made as follows: active = hit-call score of the fitted dose curve at least 0.9, where 1 is the maximum; inconclusive = response in the unintended direction; inactive = score below 0.9.

Assays:
[1] = molecular target: Sodium channel protein type 1 subunit alpha (Rattus norvegicus) (UniProt P04774); assay: NVS_IC_rNaCh_site2: NovaScreen (NVS) Ion Channel Assay for rat Sodium Channel, Site 2 (NaCh) (AID 2283322);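 also: hit means loss of radioligand binding signal relative to DMSO so AC50 marks displacement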
In short: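 Membranes: rat forebrain. Format: competitive radioligand displacement, filter separation, scintillation readout, 1 h exposure. Primary screen in duplicate at 25 uM; actives retested in concentration series.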

[2] = molecular target: human Peripheral-type Benzodiazepine Receptor (PBR), TSPO (gene 706) (UniProt P30536); assay: NVS_MP_hPBR: NovaScreen (NVS) Membrane Protein Assay for human Peripheral-type Benzodiazepine Receptor (PBR) (AID 2283331);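 also: hits reduce radioligand binding relative to DMSO baseline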
In short: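 Radioligand displacement on human colonic cell membranes, 1 h incubation; bound radioactivity by filtration and scintillation counting. Primary screen in duplicate at 25 uM single concentration, actives followed up in concentration series; loss of binding versus DMSO.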

[3] = molecular target: rat Thyrotropin Releasing Hormone Receptor (TRH), Trhr (gene 25570) (UniProt Q01717); assay: NVS_GPCR_rTRH: NovaScreen (NVS) G Protein-Coupled Receptor Assay for rat Thyrotropin Releasing Hormone Receptor (TRH) (AID 2283329);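 also: hit means lower bound tracer signal versus DMSO baseline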
In short: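 Rat forebrain membranes; radioligand displacement at TRH receptor by filter-based scintillation counting, read 4 h after dosing. Duplicate single-point screen at 25 uM, actives rerun in concentration series; loss of signal relative to DMSO.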

[4] = molecular target: human Constitutive Androstane Receptor (CAR), NR1I3 (gene 9970) (UniProt Q14994); assay: NVS_NR_hCAR_Agonist: NovaScreen (NVS) Nuclear Receptor Binding Assay for human Constitutive Androstane Receptor Agonism (CAR) (AID 2283328)
In short: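 Cell-free TR-FRET binding readout with extracted human CAR protein, read 1 h after dosing. Gain of signal fitted against DMSO baseline. Single-concentration duplicates at 25 uM, then concentration-response up to 50 uM for actives.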

[5] = molecular target: human Serotonin, 5-Hydroxytryptamine Receptor 3 (5HT3), HTR3A (gene 3359) (UniProt P46098); assay: NVS_LGIC_h5HT3: NovaScreen (NVS) Ligand-Gated Ion Channel Assay for human Serotonin, 5-Hydroxytryptamine Receptor 3 (5HT3) (AID 2283325)
In short: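 Radioligand displacement binding to human 5-HT3 from HEK293 membranes, read by filter-based scintillation counting after 1 h. Screen at 25 uM in duplicate; chemicals passing threshold were retested in concentration-response up to 50 uM.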

[6] = molecular target: rat Gamma-Aminobutyric Acid Type A Receptor, Non-Selective (GABAR-NonSelective), Gabra1 (gene 29705) (UniProt P62813); assay: NVS_LGIC_rGABAR_NonSelective: NovaScreen (NVS) Ligand-Gated Ion Channel Assay for rat Gamma-Aminobutyric Acid Type A Receptor, Non-Selective (GABAR-NonSelective) (AID 2283326)
In short: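 Radioligand displacement on rat whole-brain extract, 1 h, filter scintillation readout; signal loss fitted versus DMSO. Primary screen in duplicate at 25 uM; hits (e.g. ≥30% inhibition) retested in concentration-response up to 50 uM.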

[7] = molecular target: rat Glutamate, AMPA Site (AMPA), Gria1 (gene 50592) (UniProt P19490); assay: NVS_LGIC_rAMPA: NovaScreen (NVS) Ligand-Gated Ion Channel Assay for rat Glutamate, AMPA Site (AMPA) (AID 2283324)
In short: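 Rat forebrain membranes; radioligand binding read 1 h after dosing by filtration and scintillation counting. Duplicate single-point screen at 25 uM, then concentration-response to 50 uM for threshold hits (e.g. 30% inhibition); loss of signal vs DMSO.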

[8] = molecular target: bovine Gamma-Aminobutyric Acid Type A Receptor BDZ, alpha 1 site (GABARa1), GABRA1 (gene 780973) (UniProt P08219); assay: NVS_LGIC_bGABARa1: NovaScreen (NVS) Ligand-Gated Ion Channel Assay for bovine Gamma-Aminobutyric Acid Type A Receptor BDZ, alpha 1 site (GABARa1) (AID 2283321)
Experimental: NVS_LGIC_bGABARa1 is a biochemical, single-readout assay that uses extracted gene-proteins from Bovine cortical membranes in a tissue-based cell-free assay. Measurements were taken 0.75 hour after chemical dosing in a 48-well plate.NVS_LGIC_bGABARa1 is one of one assay component(s) measured or calculated from the NVS_LGIC_bGABARa1 assay. It is designed to make measurements of radioligand binding, a form of binding reporter, as detected with scintillation counting signals by Filter-based radiodetection technology.Data from the assay component NVS_LGIC_bGABARa1 was analyzed into 1 assay endpoint. This assay endpoint, NVS_LGIC_bGABARa1, was analyzed in the positive analysis fitting direction relative to DMSO as the negative control and baseline of activity. Using a type of binding reporter, loss-of-signal activity can be used to understand changes in the binding as they relate to the gene GABRA1. Furthermore, this assay endpoint can be referred to as a primary readout, because the performed assay has only produced 1 assay endpoint. To generalize the intended target to other relatable targets, this assay endpoint is annotated to the ion channel intended target family, where the subfamily is ligand-gated ion channel. […]

[9] = molecular target: rat Oxytocin Receptor (OXT), Oxtr (gene 25342) (UniProt P70536); assay: NVS_GPCR_rOXT: NovaScreen (NVS) G Protein-Coupled Receptor Assay for rat Oxytocin Receptor (OXT) (AID 2283330)
Experimental: NVS_GPCR_rOXT is a biochemical, single-readout assay that uses extracted gene-proteins from Rat uterine membranes in a tissue-based cell-free assay. Measurements were taken 1 hour after chemical dosing in a 48-well plate.NVS_GPCR_rOXT is one of one assay component(s) measured or calculated from the NVS_GPCR_rOXT assay. It is designed to make measurements of radioligand binding, a form of binding reporter, as detected with scintillation counting signals by Filter-based radiodetection technology.Data from the assay component NVS_GPCR_rOXT was analyzed into 1 assay endpoint. This assay endpoint, NVS_GPCR_rOXT, was analyzed in the positive analysis fitting direction relative to DMSO as the negative control and baseline of activity. […] Furthermore, this assay endpoint can be referred to as a primary readout, because the performed assay has only produced 1 assay endpoint. […]
Binding assays used specific radioligands (tritiated, iodinated) with non-radioactive competitive displacement ligands in agonist or antagonist protocols (as indicated) and various reference compounds and inhibitors to titrate specific binding to receptors and transporters. Most enzyme assays (CYPs, kinases, phosphatases, proteases, HDACs) used recombinant protein and specific substrates (fluorescence mostly, some colorimetric and radioactive) and inhibitors, followed by a biochemical separation of substrate and product. […]

[10] = molecular target: human Androgen Receptor (AR), AR (gene 367) (UniProt P10275); assay: NVS_NR_hAR: NovaScreen (NVS) Nuclear Receptor Binding Assay for human Androgen Receptor (AR) (AID 2283332)
In short: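 LnCAP cell-free extract; radioligand displacement read by scintillation counting after 20 h. Primary screen single concentration 25 uM in duplicate, actives then run as concentration series; loss-of-signal fitted relative to DMSO baseline.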

Chain of rat Thyrotropin Releasing Hormone Receptor (TRH), Trhr (gene 25570) (Q01717 whole entry, looked up): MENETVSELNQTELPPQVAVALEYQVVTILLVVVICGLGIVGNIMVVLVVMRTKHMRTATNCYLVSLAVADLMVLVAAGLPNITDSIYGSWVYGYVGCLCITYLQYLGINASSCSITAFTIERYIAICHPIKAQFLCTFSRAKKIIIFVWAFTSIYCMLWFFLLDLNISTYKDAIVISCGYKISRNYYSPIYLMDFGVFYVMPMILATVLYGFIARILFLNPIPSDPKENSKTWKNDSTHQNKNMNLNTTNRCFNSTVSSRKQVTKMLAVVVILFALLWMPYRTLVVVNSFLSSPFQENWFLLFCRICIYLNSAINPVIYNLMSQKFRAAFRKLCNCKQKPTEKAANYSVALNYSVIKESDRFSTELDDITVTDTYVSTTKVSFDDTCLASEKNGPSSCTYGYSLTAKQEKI
Chain of human Constitutive Androstane Receptor (CAR), NR1I3 (gene 9970) (Q14994 whole entry, looked up): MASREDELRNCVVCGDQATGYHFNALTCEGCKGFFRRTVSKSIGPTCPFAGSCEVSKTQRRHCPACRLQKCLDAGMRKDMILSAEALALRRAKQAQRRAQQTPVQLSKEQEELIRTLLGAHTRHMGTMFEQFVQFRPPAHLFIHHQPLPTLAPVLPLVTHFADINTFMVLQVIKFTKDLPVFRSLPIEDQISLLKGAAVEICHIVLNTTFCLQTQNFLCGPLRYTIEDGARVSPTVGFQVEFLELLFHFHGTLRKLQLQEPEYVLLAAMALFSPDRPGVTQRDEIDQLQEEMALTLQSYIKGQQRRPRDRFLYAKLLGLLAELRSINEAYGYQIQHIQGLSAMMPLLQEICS
Chain of rat Glutamate, AMPA Site (AMPA), Gria1 (gene 50592) (P19490 whole entry, looked up): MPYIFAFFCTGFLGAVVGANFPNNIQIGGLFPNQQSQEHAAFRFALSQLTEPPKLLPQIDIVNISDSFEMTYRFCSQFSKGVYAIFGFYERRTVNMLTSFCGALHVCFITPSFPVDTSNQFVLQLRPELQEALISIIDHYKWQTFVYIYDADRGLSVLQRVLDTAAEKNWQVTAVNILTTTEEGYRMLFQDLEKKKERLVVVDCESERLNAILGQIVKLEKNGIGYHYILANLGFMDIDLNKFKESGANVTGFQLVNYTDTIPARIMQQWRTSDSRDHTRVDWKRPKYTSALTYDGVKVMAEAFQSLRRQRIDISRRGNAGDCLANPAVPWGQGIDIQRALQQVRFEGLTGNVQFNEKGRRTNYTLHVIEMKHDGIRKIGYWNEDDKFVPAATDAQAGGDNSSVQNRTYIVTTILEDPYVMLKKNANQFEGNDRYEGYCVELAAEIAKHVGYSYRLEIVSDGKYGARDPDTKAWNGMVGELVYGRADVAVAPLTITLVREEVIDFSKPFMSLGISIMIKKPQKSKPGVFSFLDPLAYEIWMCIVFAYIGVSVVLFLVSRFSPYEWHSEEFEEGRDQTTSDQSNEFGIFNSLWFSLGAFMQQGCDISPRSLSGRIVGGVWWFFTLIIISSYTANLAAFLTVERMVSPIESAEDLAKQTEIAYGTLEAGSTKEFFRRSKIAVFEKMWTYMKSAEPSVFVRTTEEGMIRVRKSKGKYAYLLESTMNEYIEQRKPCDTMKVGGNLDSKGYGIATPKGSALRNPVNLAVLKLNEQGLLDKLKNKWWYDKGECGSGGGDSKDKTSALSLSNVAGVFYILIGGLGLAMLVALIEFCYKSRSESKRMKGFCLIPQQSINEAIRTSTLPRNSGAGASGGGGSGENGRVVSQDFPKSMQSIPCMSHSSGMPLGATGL
Chain of human Peripheral-type Benzodiazepine Receptor (PBR), TSPO (gene 706) (P30536 whole entry, looked up): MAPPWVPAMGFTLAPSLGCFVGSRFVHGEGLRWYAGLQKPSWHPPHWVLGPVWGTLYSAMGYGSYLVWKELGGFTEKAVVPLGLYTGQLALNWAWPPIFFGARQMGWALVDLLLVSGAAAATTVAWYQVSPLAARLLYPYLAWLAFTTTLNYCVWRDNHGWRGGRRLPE
Chain of rat Gamma-Aminobutyric Acid Type A Receptor, Non-Selective (GABAR-NonSelective), Gabra1 (gene 29705) (P62813 whole entry, looked up): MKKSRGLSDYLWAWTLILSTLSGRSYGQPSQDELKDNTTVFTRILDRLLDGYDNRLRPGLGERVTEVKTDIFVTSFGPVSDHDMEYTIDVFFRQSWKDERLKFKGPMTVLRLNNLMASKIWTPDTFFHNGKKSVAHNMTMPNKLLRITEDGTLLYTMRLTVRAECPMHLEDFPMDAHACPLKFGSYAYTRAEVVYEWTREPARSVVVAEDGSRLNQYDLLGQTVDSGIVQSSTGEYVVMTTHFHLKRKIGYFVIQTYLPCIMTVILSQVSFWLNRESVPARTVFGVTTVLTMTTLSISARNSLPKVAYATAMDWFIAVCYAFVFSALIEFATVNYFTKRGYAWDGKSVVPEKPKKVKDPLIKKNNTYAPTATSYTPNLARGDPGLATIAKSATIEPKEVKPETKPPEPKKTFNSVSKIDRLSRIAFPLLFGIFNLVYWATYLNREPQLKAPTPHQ
Chain of human Serotonin, 5-Hydroxytryptamine Receptor 3 (5HT3), HTR3A (gene 3359) (P46098 whole entry, looked up): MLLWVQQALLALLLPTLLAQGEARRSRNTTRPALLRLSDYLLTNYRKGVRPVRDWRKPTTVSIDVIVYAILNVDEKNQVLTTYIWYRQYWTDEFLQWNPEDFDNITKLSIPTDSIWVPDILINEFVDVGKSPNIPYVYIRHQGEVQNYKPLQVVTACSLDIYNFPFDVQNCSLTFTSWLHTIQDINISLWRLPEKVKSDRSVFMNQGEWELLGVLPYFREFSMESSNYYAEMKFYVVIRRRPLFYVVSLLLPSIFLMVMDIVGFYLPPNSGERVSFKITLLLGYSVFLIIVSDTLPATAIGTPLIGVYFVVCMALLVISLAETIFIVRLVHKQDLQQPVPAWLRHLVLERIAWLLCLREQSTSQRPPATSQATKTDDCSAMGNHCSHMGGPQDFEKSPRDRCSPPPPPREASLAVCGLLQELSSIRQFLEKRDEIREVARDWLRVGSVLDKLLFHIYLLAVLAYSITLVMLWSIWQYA
Chain of bovine Gamma-Aminobutyric Acid Type A Receptor BDZ, alpha 1 site (GABARa1), GABRA1 (gene 780973) (P08219 whole entry, looked up): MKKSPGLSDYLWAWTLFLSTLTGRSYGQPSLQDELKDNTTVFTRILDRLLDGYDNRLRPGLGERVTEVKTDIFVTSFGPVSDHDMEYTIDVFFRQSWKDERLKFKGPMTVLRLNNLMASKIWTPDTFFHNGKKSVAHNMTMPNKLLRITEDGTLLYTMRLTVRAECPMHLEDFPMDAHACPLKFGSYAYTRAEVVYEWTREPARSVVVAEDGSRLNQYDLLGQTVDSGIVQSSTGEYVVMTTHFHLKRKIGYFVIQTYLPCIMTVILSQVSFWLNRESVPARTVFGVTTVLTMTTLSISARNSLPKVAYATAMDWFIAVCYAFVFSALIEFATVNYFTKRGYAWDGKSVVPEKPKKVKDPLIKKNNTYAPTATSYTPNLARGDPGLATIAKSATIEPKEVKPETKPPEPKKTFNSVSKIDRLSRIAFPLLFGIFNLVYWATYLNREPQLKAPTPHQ
Chain of rat Oxytocin Receptor (OXT), Oxtr (gene 25342) (P70536 whole entry, looked up): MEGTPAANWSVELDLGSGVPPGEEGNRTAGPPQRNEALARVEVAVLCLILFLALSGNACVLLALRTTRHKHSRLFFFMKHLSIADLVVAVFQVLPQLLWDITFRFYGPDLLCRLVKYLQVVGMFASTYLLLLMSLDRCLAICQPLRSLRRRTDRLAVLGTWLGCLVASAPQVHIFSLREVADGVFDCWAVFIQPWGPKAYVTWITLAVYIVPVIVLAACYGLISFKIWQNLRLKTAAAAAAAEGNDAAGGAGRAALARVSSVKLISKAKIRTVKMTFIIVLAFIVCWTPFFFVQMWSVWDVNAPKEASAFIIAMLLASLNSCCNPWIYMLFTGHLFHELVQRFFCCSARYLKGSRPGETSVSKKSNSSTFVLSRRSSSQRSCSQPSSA
Chain of human Androgen Receptor (AR), AR (gene 367) (P10275 whole entry, looked up): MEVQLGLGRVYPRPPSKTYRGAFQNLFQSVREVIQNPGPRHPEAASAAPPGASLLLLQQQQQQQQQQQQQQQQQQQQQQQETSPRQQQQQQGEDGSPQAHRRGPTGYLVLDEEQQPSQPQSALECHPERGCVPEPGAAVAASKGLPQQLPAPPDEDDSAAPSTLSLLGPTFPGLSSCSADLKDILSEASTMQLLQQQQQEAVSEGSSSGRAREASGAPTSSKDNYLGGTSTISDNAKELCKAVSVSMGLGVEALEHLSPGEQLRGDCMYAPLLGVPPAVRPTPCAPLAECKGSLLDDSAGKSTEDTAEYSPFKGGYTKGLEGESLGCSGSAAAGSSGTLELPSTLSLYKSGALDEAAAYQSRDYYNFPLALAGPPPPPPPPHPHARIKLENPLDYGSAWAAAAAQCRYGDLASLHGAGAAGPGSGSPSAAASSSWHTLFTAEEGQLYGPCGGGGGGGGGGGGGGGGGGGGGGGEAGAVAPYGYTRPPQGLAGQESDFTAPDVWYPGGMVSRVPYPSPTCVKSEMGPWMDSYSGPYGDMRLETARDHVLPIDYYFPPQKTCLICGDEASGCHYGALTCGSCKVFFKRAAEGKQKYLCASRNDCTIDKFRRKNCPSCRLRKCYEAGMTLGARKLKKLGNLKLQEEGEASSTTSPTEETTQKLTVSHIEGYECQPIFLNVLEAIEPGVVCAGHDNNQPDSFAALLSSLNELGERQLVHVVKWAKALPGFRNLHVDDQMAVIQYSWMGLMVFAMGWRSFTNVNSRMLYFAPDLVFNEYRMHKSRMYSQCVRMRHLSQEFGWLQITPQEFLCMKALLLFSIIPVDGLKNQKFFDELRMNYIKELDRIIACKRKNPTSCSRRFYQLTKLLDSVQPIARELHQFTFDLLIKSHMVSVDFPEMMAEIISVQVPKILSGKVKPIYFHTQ

**Q.** Which outcome [1] does the source give for `CC(C)(C)CC(C)(C)c1ccc(O)cc1` here?
**A.** inactive

**Q.** Which AC50 [1] does the source give for `CCCCCCCCC(=O)NCc1ccc(O)c(OC)c1` here?
**A.** 1.55 µM (active)

**Q.** And the AC50 [2]?
**A.** 4.12 µM (active)

**Q.** For `CC(C)C1CCC(Cc2ccc(Cl)cc2)C1(O)Cn1cncn1` (configuration not stated), which outcome [3] is on record?
**A.** inactive

**Q.** How did the AC50 [1] turn out when `CCC(=O)C(CC(C)N(C)C)(c1ccccc1)c1ccccc1` (configuration not stated) was run?
**A.** 1.97 µM (active)

**Q.** With `O=C1C2(Cl)C3(Cl)C4(Cl)C(Cl)(Cl)C5(Cl)C3(Cl)C1(Cl)C5(Cl)C24Cl` (configuration not stated) as the compound, how does the outcome [4] read?
**A.** inactive

**Q.** Which outcome [1] does the source give for `N#CCc1ccc(Cl)cc1` here?
**A.** inactive

**Q.** Which outcome [3] does the source give for `O=c1[nH]c(=O)[nH]c(=O)[nH]1` here?
**A.** inactive

**Q.** How did the outcome [3] turn out when `ClCC(Cl)CCl` was run?
**A.** inactive

**Q.** `O=C(O)C(F)(F)C(F)(F)C(F)(F)C(F)(F)C(F)(F)C(F)(F)C(F)(F)C(F)(F)C(F)(F)C(F)(F)F` was tested. Which outcome [5] did it give?
**A.** inactive

**Q.** Which AC50 [6] does the source give for `CCOP(=S)(OCC)Oc1nc(Cl)c(Cl)cc1Cl` here?
**A.** 9.12 µM (active)

**Q.** What about the outcome [4] of the same compound?
**A.** inactive

**Q.** How did the AC50 [1] turn out when `C=C(C)C(=O)[O][Sn]([CH2]CCC)([CH2]CCC)[CH2]CCC` was run?
**A.** 25 µM (active)

**Q.** And the AC50 [7]?
**A.** 25 µM (active)

**Q.** What about the AC50 [3] of the same compound?
**A.** 20.3 µM (active)

**Q.** For `CCN1CCC2(CC1)COc1cc3c(cc12)N(C(=O)c1ccc(-c2ccc(-c4nnc(C)o4)cc2C)cc1)CC3`, which AC50 [1] is on record?
**A.** 3.44 µM (active)

**Q.** What about the AC50 [2] of the same compound?
**A.** 2.37 µM (active)

**Q.** For `NC(=S)Nc1ccccc1`, which AC50 [1] is on record?
**A.** 0.569 µM (active)

**Q.** For `CCNc1nc(NC(C)(C)C)nc(SC)n1`, which AC50 [1] is on record?
**A.** 12.1 µM (active)

**Q.** With `CC(C)c1cccc(C(C)C)c1O` as the compound, how does the outcome [3] read?
**A.** inactive

**Q.** With `O=[N+]([O-])c1ccc(O)c([N+](=O)[O-])c1` as the compound, how does the outcome [3] read?
**A.** inactive

**Q.** How did the outcome [3] turn out when `Cl/C=C/Cl` was run?
**A.** inactive

**Q.** How did the outcome [3] turn out when `Oc1cccc2cccnc12` was run?
**A.** inactive

**Q.** For `Cn1sc(Cl)cc1=O`, which outcome [8] is on record?
**A.** inactive

**Q.** How did the outcome [3] turn out when `COC(=O)c1sccc1S(=O)(=O)NC(=O)Nc1nc(C)nc(OC)n1` was run?
**A.** inactive

**Q.** Which outcome [3] does the source give for `COc1ccc(C=O)cc1` here?
**A.** inactive

**Q.** Which results are given for `CC(=O)[O][Hg][c]1ccccc1`?
**A.** AC50 [7]: 9.18 µM (active); AC50 [9]: 15.7 µM (active); AC50 [10]: 16.9 µM (active)

**Q.** `C[C@]12CC[C@H](O)CC1=CC[C@@H]1[C@@H]2CC[C@]2(C)C(=O)CC[C@@H]12` was tested. Which outcome [3] did it give?
**A.** inactive

**Q.** Which outcome [1] does the source give for `CCSC(C)CC1CC(=O)C(C(CC)=NOC/C=C/Cl)=C(O)C1` (configuration not stated) here?
**A.** inactive

**Q.** `O=C(Cl)c1ccc(Cl)cc1` was tested. Which outcome [1] did it give?
**A.** inactive
